FMDV antiviral: blocks foot and mouth disease virus. AID 1159524. Potency, µM (top dose mostly 57.9 µM), for the others: at the top dose activity change, negative = inhibition, most hits filed as inhibitors. hit rate 1.2% among 410,000. FMDV antiviral cell-based qHTS; calls by dose curve; tested in HEK293T cells; note: read-out not given here; potency is the fitted concentration of half-maximal effect; % is set by controls: 0 for no effect and ±100 for the full control effect; nearly all actives have a fitted effect of over 45% in size
LASV entry inh: Lassa virus entry inhibition; Potency, µM (series often up to 37.9 µM), without a hit: at the top dose activity change, negative = inhibition, actives largely listed as inhibitors; hit rate 1.2% among 300,000; Lassa virus pseudotype entry inhibition, cell reporter; AID 540256; calls by dose curve; tested in HEK293 cells; note: potency is the fitted concentration of half-maximal effect; % is set by controls: 0 for no effect and ±100 for the full control effect; nearly all actives have a fitted effect of over 50% in size
HCMV inh: inhibitors of human cytomegalovirus; HFF cells, HCMV-luciferase reporter, 72 h; stronger effect = lower value; activity change, negative = inhibition, % at 57.5 µM; hit rate 4.5% among 410,000; in the data active = activity change below about -60%; inconclusive = no clear call, values can overlap the other calls; inactive = above about -39%; note: % is set by controls: 0 for no effect and ±100 for the full control effect
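Two compound doses tested in HFFs infected with HCMV-luciferase, MOI 1 PFU/cell, 72 h at 37C. Lysate luminescence read with OneGlo; data normalized against buffer-only and 10uM Salinomycin inhibitor controls.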
MARV entry inh: blocks Marburg virus binding to or entry into cells. Marburg virus pseudotyped entry inhibition, cell reporter. Potency, µM (series often up to 37.8 µM), for inactives: at the highest dose activity change, negative = inhibition, hits mostly inhibitors. hit rate 1.8% among 300,000; calls by dose curve; tested in HEK293 cells; note: potency is the fitted concentration of half-maximal effect; % is set by controls: 0 for no effect and ±100 for the full control effect
SARS PLP yeast: SARS-CoV PLP inhibition in yeast. S. cerevisiae expressing SARS-CoV PLpro, growth rescue. Potency, µM (top dose mostly 32.9 µM), without a hit: at the highest dose activity, positive = growth rescue, usual class: activators. hit rate 0.19% among 330,000. AID 485353; calls by dose curve; note: potency is the fitted concentration of half-maximal effect; 0% is about no effect; nearly all actives have a fitted effect of over 55% in size
HCV inhibitor: blocks hepatitis C virus; hit rate 3.4% among 340,000; Potency, µM (series often up to 41.8 µM), without a hit: at the highest dose activity change, negative = inhibition, most hits filed as inhibitors; Huh7.5.1 HCVcc-Cre infection, luciferase reporter, 44 h; AID 651820; active = well fitted inhibition curve with a large enough effect; inconclusive = small, poorly fitted or top-dose-only effect, or another doubt; inactive = no such curve, though single readings can be large or run the other way; note: potency is the fitted concentration of half-maximal effect; % is set by controls: 0 for no effect and ±100 for the full control effect
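After 44 h co-culture of compound, cells and HCVcc-Cre (~0.5 moi), substrate is added for 15 min at room temperature and luciferase measured over 15 sec. Cells were seeded at 1,000/well and pre-cultured 4 h.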
Starred values were filed as active, the others as inactive; u = inconclusive; x = no result shown; + = active, no number; [ ] = dose if it differs, or a comment. This is a sample that favours compounds with a hit; in the whole collection about 8% have one here.

SMILES | FMDV antiviral | LASV entry inh | HCMV inh | MARV entry inh | SARS PLP yeast | HCV inhibitor
O=C(Nc1ccc(F)c(Cl)c1)Nc1csc2ccccc12 | 10% | u | -98* | u | -4% | u
CSc1nc(C)cc(OCCNS(=O)(=O)c2cc(C)ccc2C)n1 | 9% | 16% | -8 | -9% | 19% | 22µM*
C=CC(C)(C)c1c(O)c(CC=C(C)C)c(O)c2c(=O)c3ccc(O)c(O)c3oc12 | u | x | x | x | x | 11µM*
O=C(O)c1ccc(/C=C2\COc3ccccc3C2=O)cc1 | 22µM* | u | 33 | u | 1% | -5%
CCOc1ccccc1C1C2=C(COC2=O)Nc2cc3c(cc21)OCO3 (stereo unspecified) | 0% | u | -94* | u | -1% | u
COc1cccc(NC(=O)C(Sc2nnc(Nc3ccccc3C)s2)c2ccccc2)c1 (stereo unspecified) | 0% | u | -32 | u | 16% | u
Cc1cc2cccc(C)c2nc1SCC(=O)NNC(=O)c1ccco1 | -14% | 1% | u | -18%[46.1 µM] | 8% | 5%
OCC1CCCN(c2nc(CN3CCCCC3)nc3scc(-c4ccccc4)c23)C1 (stereo unspecified) | 0% | u | u | u | -5% | u
CCCOc1ccc(C(=O)NNC(=S)NC(=O)c2ccccc2)cc1 | u | x | -86* | x | -7% | u
O=C(O)CCC/C=C\C[C@@H]1C(/C=C/[C@@H](O)COc2cccc(C(F)(F)F)c2)[C@@H](O)C[C@@H]1O (stereo partly specified) | -17%[6.7 µM] | x | x | x | x | x
C=CCC(=O)NC1CC(C)(C)Cc2c1cnn2-c1ccccc1C (stereo unspecified) | -4% | u | 35 | -8% | 1% | -1%
CC(C)C(=O)N1CCN(c2ccc(NC(=O)c3ccc([N+](=O)[O-])o3)cc2)CC1 | -21% | -17% | -98* | 21%[46.1 µM] | -3% | u
CC(C)Cn1cnc2c(c(-c3ccccc3)c(-c3ccccc3)n2Cc2ccco2)c1=N | u | 6.3µM* | -28 | 2.8µM* | -2% | 11µM*
CCOc1ccccc1N(CC(=O)Nc1c(C)n(C)n(-c2ccccc2)c1=O)S(=O)(=O)c1ccccc1 | 11% | x | -78* | x | -1% | 9%
CCCc1cc(C(=O)Nc2c(C)nn(Cc3ccc(C)cc3)c2C)no1 | u | -12%[46.1 µM] | -9 | u | x | x
COCCNc1nc(NC(C)C)nc2ccsc12 | -22% | x | 1 | x | x | x
COCCCNC(=S)N1CCN(c2nc(C)nc3sc4c(c23)CCCC4)CC1 | -23% | x | u | x | -5% | 10µM*
CC(C)(C)OC(=O)N1CCC(c2c(C(=O)N3CCN(c4ccccc4)CC3)cnn2-c2ccccc2)CC1 | -5% | u | u | x | x | x
CCCn1ncc(CN2CCC(C(=O)Nc3cccc(-c4cccc(F)c4)c3)CC2)c1C | -12% | u | -65* | 2.5µM* | 2% | u
OC(COc1cccc2ccccc12)CN1CCN(c2ccccc2Cl)CC1 (stereo unspecified) | -20% | x | -38 | x | -2% | 4%
O=C(Nc1ccc(OCc2cc(=O)n3c4c(sc3n2)CCCC4)cc1)c1ccccc1 | -4% | 1%[46.1 µM] | -105* | 3%[46.1 µM] | x | x
Cc1ccc(NC(=O)CCn2nnc3ccccc32)cc1 | 24% | 24% | 17 | u | 1% | -17%
O=C(CSc1nc2ccccc2[nH]1)Nc1ccc(F)c(F)c1 | x | -6% | 7 | 0% | x | -22%
CCOc1ccc(C(=O)c2cn(CC(=O)Nc3cccc(OC)c3)c3cc4c(cc3c2=O)OCCO4)cc1 | -15% | u | 14 | u | x | x
O=C(CSc1nnc2scc(-c3ccccc3)n12)Nc1nsc(-c2ccc(Cl)cc2)n1 | u | 11% | -73* | u | x | 6%
SMILES | FMDV antiviral | LASV entry inh | HCMV inh | MARV entry inh | SARS PLP yeast | HCV inhibitor
Cc1cc(C(=O)c2ccc(C(C)(C)C)cc2)c(NC(=O)CCl)s1 | 35µM* | u | -65* | u | -37% | u
Cc1ccc(Cl)cc1NC(=O)c1sc2nc(-c3ccccc3)cn2c1C | -10% | 13%[46.1 µM] | -63* | x | x | x
Cc1cnc(C)c(-c2cccc3c2OC(CNC(=O)/C=C/c2ccncc2)C3)n1 (stereo unspecified) | -9% | x | x | x | x | x
COc1cccc(C2CNC3(CCCC(C)C3)c3[nH]c4ccccc4c32)c1OC (stereo unspecified) | -25% | x | -65* | x | 1% | -29%
COCCN(C(=O)COC(=O)CSc1ccccc1)c1c(N)n(Cc2ccccc2)c(=O)[nH]c1=O | -18% | 2% | -15 | 2%[46.1 µM] | 2% | u
CC1(C(=O)Nc2ccc3c(c2)OCCO3)CCC(=O)N1C1CC1 (stereo unspecified) | -10% | x | -100* | x | x | x
Cc1ccc(NC(=O)c2sc3ncnc(N4CCN(c5ccccn5)CC4)c3c2C)c(C)c1 | -13% | x | u | x | -41% | u
COc1cc(/C=C2/CCC/C(=C\c3cc(O)c(OC)c(Cl)c3)C2=O)cc(Cl)c1O | u | u | -100* | u | 1% | 11µM*
CC(C)=CCCC(C)CN1CCC(N2CCC(C(=O)N3CCCC3)CC2)CC1 (stereo unspecified) | u | x | u | x | -1% | 2.5µM*
COc1ccc2c(c1)C(c1cccs1)=NNC(c1ccncc1)=N2 | -7% | x | -16 | x | -1% | 11µM*
Cc1cc(C)n(-c2nc(-n3nc(C)cc3C)c3c4c(sc3n2)COC(C)(C)C4)n1 | x | x | -7 | -5% | -14% | x
O=C(COc1ccccc1)N(Cc1cccnc1)c1nc2c(F)cccc2s1 | 13% | -17%[46.1 µM] | 0 | x | x | x
COc1ccc(OC)c(-c2csc(NC(=O)c3ccc(F)cc3)n2)c1 | -17% | x | -3 | x | -8% | u
CCc1ccc(-c2nc(CN3CCC(C(=O)NCc4ccccc4OC)CC3)c(C)o2)cc1 | u | u | -38 | u | 0% | 10µM*
COc1cc(Nc2nc(SCc3cccc(Cl)c3)nc3ccccc23)cc(OC)c1 | -25% | 2%[46.1 µM] | 15 | x | x | x
CCOC(=O)c1c(C)n(-c2ccc(C)cc2)c2c(C(C(C)=O)C(=O)O)c(Br)c(O)c(O)c12 (stereo unspecified) | 0% | u | u | -29% | -13% | 11µM*
COc1cc2c(cc1OC)/C(=C/c1ccc(Cl)cc1)C(=O)OC2 | 40µM* | -15% | 0 | u | -11% | -5%
CN(C)c1ccc(CN(C(=O)c2ccc(Cl)c([N+](=O)[O-])c2)C2CCS(=O)(=O)C2)cc1 (stereo unspecified) | -15% | u | -2 | 11µM* | -1% | u
COc1ccc(NC(=O)c2cc(C(C)=O)n3ccccc23)cc1 | 19% | 5%[46.1 µM] | 31 | x | x | x
Cc1cccc(NS(=O)(=O)c2cccc(C(=O)NCC(c3ccc(F)cc3)N3CCOCC3)c2)c1 (stereo unspecified) | 11% | u | -20 | u | x | -31%
CCOC(=O)c1c(C)sc(-c2c(-c3ccc(OC)c(F)c3)[nH]c3c2c(=O)[nH]c(=O)n3C)c1O | -20% | 7%[46.1 µM] | 2 | 4%[46.1 µM] | x | x
OCCNCCSc1ccc(Cl)cc1 | 6% | x | 16 | x | 0% | 0%

Screens from PubChem.
